{"source": "PubChem BioAssay (Tox21)", "note": "Values joined by “and” are separate entries in the source; they are usually repeats but may differ in a detail not shown here. Identical values can stand only once. Inconclusive results are not listed. A call without a number means that no potency is given here. More than one record can exist for a structure, and the calls need not agree. Active and inactive are the calls of the source. The call rests on the fitted dose curve; in most records, active means well fitted inhibition curve with a large enough effect in the repeat runs; inconclusive means weak or mixed curves; inactive means no such curve, though single readings can be large or run the other way. Potency means the concentration at half of the fitted maximal effect.", "data": [{"target": "Cytochrome P450 3A4 (Homo sapiens) (UniProt P08684)", "sequence (P08684 whole entry, looked up)": "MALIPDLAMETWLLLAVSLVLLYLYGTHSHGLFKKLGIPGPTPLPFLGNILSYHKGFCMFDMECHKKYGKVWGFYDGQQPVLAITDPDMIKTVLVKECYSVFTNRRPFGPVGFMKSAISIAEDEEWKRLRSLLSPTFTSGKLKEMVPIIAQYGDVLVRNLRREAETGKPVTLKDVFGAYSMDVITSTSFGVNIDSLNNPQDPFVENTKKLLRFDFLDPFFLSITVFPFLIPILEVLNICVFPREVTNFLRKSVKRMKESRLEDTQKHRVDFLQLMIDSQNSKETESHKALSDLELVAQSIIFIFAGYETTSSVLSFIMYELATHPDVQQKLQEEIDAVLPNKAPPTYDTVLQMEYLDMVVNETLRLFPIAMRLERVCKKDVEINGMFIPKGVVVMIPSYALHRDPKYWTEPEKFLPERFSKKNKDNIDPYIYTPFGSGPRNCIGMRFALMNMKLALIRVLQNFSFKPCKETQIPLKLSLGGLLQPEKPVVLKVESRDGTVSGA", "experiment": "Cytochrome P450 Family 3 Subfamily A Member 4 (CYP3A4) small molecule antagonists: luciferase reporter qHTS assay (AID 1671201); further: nearly all actives have a fitted effect of over 50% in size", "settings": "P450-Glo CYP3A4 enzyme, luciferin luminescence, 1 h; series mostly up to 115 µM", "outline": "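P450-Glo CYP3A4 luminescent assay: compounds preincubated 10 min at room temperature with enzyme and proluciferin substrate, NADPH regeneration added, 1 h room-temperature reaction, stopped with luciferin detection reagent; luminescence read after 20 min. Ketoconazole positive control.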", "values": [{"molecule": "CC(=O)CC(=O)Nc1ccccc1", "Potency": "inactive"}, {"molecule": "CCCCCCCCCCCCOCCO", "Potency": "inactive"}, {"molecule": "CN(C)CCCN", "Potency": "inactive"}, {"molecule": "O=C(CC(C(=O)OC1CCCCC1)S(=O)(=O)O)OC1CCCCC1", "note": "(configuration not stated)", "Potency": "inactive"}, {"molecule": "CCN(CC)c1ccc(C(=O)c2ccccc2C(=O)O)c(O)c1", "Potency": "inactive"}, {"molecule": "CC(C)c1ccc(S(=O)(=O)O)cc1", "Potency": "inactive"}, {"molecule": "O=C(O)c1cc(C(=O)O)cc(S(=O)(=O)O)c1", "Potency": "inactive"}, {"molecule": "O=[N+]([O-])c1ccc(/C=C/c2ccc([N+](=O)[O-])cc2S(=O)(=O)O)c(S(=O)(=O)O)c1", "Potency": "inactive"}, {"molecule": "Nc1cc([N+](=O)[O-])ccc1O", "Potency": "inactive"}, {"molecule": "Cc1ccc2oc(=O)ccc2c1", "Potency": "inactive"}, {"molecule": "C=C(C)C(=O)Nc1ccc(Cl)c(Cl)c1", "Potency": "inactive"}, {"molecule": "CCCCCCCCCCCCS", "Potency": "inactive"}, {"molecule": "C=C(C)C(=O)OCCOCCOCCOC(=O)C(=C)C", "Potency": "inactive"}, {"molecule": "O=P(OC(CCl)CCl)(OC(CCl)CCl)OC(CCl)CCl", "Potency": "706 nM (active) and 2.83 µM (active)"}, {"molecule": "CCCCN(CCCC)CCCC", "Potency": "inactive"}, {"molecule": "CCCCCOC(C)=O", "Potency": "inactive"}, {"molecule": "C=C(C)C(=O)O[C@H]1C[C@@H]2CC[C@@]1(C)C2(C)C", "Potency": "inactive"}, {"molecule": "CCCCCC(N)=O", "Potency": "inactive"}, {"molecule": "CCCCC(CC)COC(=O)CS", "note": "(configuration not stated)", "Potency": "40.4 µM (active)"}, {"molecule": "CCCCC(CC)COC(=O)CCCCC(=O)OCC(CC)CCCC", "note": "(configuration not stated)", "Potency": "inactive"}, {"molecule": "CCC(O)OC(O)CC", "note": "(configuration not stated)", "Potency": "inactive"}, {"molecule": "N[C@@H](Cc1cc(I)c(Oc2cc(I)c(O)c(I)c2)c(I)c1)C(=O)O", "Potency": "inactive"}, {"molecule": "OCC(CO)(CBr)CBr", "Potency": "inactive"}, {"molecule": "CC1CCC2CC1C2(C)C", "note": "(configuration not stated)", "Potency": "inactive and 39.9 µM (active)"}, {"molecule": "CCOC(=O)NNc1nncc2ccccc12", "Potency": "inactive"}, {"molecule": "CC(=O)Nc1ccccc1", "Potency": "inactive"}, {"molecule": "C#CCN(C)Cc1ccccc1", "Potency": "inactive"}, {"molecule": "Cc1occc(=O)c1O", "Potency": "inactive"}, {"molecule": "O=C(O)[C@H](O)[C@@H](O)[C@H](O)[C@H](O)CO", "Potency": "inactive"}, {"molecule": "O=c1[nH]c(=O)n([C@H]2C[C@H](O)[C@@H](CO)O2)cc1Br", "Potency": "inactive"}, {"molecule": "O=C(Oc1ccccc1)c1ccccc1", "Potency": "inactive"}, {"molecule": "COS(C)(=O)=O", "Potency": "inactive"}]}]}
